# Measurements as given in PubChem BioAssay (NCI).
# The panel holds about 79,000 compounds, 15% with a hit somewhere; the sample as a whole holds those more often. A number with no mark means an inactive call. Activity calls are given as the source filed them. Rule as the data show it: active = growth inhibition above about 70%; inactive = the rest.
# How the values were obtained:
# [1] = NCI Yeast Anticancer Drug Screen. Data for the rad52 strain (AID 147);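 also: 0% = growth of vehicle-treated control cultures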; conditions: S. cerevisiae rad52 mutant growth inhibition, hits give high values
# Summary of the method: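 Growth of repair-deficient yeast cells was compared between compound-treated and vehicle-treated cultures to give percent inhibition.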
# [2] = NCI Yeast Anticancer Drug Screen. Data for the wt1 strain (AID 149);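 also: 0% = growth of vehicle-treated wt1 cultures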; conditions: S. cerevisiae wt1 strain (SPY 50644) growth inhibition, hits give high values
# Summary of the method: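 Compounds are added to wt1 yeast cultures. Growth is then measured. Inhibition is expressed relative to vehicle-treated controls.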
# [3] = NCI Yeast Anticancer Drug Screen. Data for the rad50EPP+ strain (AID 151);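 also: 0% = growth of vehicle-treated control cultures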; conditions: S. cerevisiae rad50 mutant strain, hits give high values
# Summary of the method: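 Measured: growth inhibition of rad50EPP+ yeast. Reference: vehicle-treated controls. Screen uses strains with defined genetic alterations in DNA damage repair or cell cycle control.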
# [4] = NCI Yeast Anticancer Drug Screen. Data for the mgt1 strain (AID 153); conditions: S. cerevisiae mgt1 mutant growth inhibition, hits give high values
# Summary of the method: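 Compounds were applied to mgt1 mutant yeast, and growth was then compared against vehicle-treated control cultures to give percent inhibition.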
# [5] = NCI Yeast Anticancer Drug Screen. Data for the rad50 strain (AID 155);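 also: 0% = growth of vehicle-only cultures of the same strain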; conditions: S. cerevisiae rad50 strain growth inhibition, hits give high values
# Summary of the method: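 Inhibition values express reduced yeast growth in compound-treated cultures relative to vehicle-treated controls.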
# [6] = NCI Yeast Anticancer Drug Screen. Data for the mec2-1 strain (AID 157); conditions: S. cerevisiae mec2-1 strain, hits give high values
# Summary of the method: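 Compounds were applied to mec2-1 yeast cells. Their growth was then compared with that of vehicle-treated cultures to give growth inhibition.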
# [7] = NCI Yeast Anticancer Drug Screen. Data for the rad14 strain (AID 159);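 also: 0% = growth of vehicle-treated control cultures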; conditions: S. cerevisiae rad14 strain growth inhibition, hits give high values
# Summary of the method: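 A mutant yeast strain defective in DNA damage repair is treated with compound; inhibition of its growth is scored against untreated, vehicle-exposed cultures.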
# [8] = NCI Yeast Anticancer Drug Screen. Data for the sgs1 mgt1 strain (AID 161);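 also: 0% = growth of cultures given vehicle only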; conditions: S. cerevisiae sgs1 mgt1 strain, hits give high values
# Summary of the method: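 Growth of a repair-deficient yeast mutant was monitored after compound treatment and expressed as inhibition relative to vehicle-treated cultures.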
# [9] = NCI Yeast Anticancer Drug Screen. Data for the CLN2oe strain (AID 163);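 also: 0% = growth of vehicle-only control cultures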; conditions: S. cerevisiae CLN2oe strain, hits give high values
# Summary of the method: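 Cells of an engineered yeast line with disturbed cell-cycle regulation are treated with compound. Inhibition of growth is then calculated relative to the vehicle-treated reference.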
# [10] = NCI Yeast Anticancer Drug Screen. Data for the cln2 rad14 strain (AID 165);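 also: 0% = growth equal to vehicle treated cultures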; conditions: S. cerevisiae cln2 rad14 strain, hits give high values
# Summary of the method: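 Strain: cln2 rad14 yeast, altered in cell cycle control and DNA damage repair. Read-out: growth inhibition vs vehicle.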
# [11] = NCI Yeast Anticancer Drug Screen. Data for the bub3 strain (AID 167); conditions: S. cerevisiae bub3 mutant strain, hits give high values
# Summary of the method: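 Steps: expose the mutant yeast strain to compound; grow alongside vehicle-treated cultures; measure growth; express inhibition against the vehicle cultures.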
# [12] = NCI Yeast Anticancer Drug Screen. Data for the wt2 strain (AID 169);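 also: 0% = growth of vehicle-treated yeast cultures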; conditions: S. cerevisiae wt2 strain growth inhibition, hits give high values
# Summary of the method: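 Growth of compound-treated yeast is measured and expressed as inhibition relative to vehicle-only controls.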
# [13] = NCI Yeast Anticancer Drug Screen. Data for the mlh1 strain (AID 171);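 also: 0% = growth of vehicle-treated control cultures of the same strain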; conditions: S. cerevisiae mlh1 strain growth inhibition, hits give high values
# Summary of the method: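 Test agents were incubated with yeast bearing a defined DNA damage repair or cell cycle control alteration; values are growth inhibition normalised to vehicle-treated cultures.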
# [14] = NCI Yeast Anticancer Drug Screen. Data for the sgs1 strain (AID 173);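 also: 0% = growth of vehicle-only control cultures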; conditions: S. cerevisiae sgs1 mutant, hits give high values
# Summary of the method: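 Strain with an altered DNA repair or cell cycle pathway exposed to compound. Growth then measured. Value = inhibition versus vehicle control.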
# [15] = NCI Yeast Anticancer Drug Screen. Data for the mlh1 rad18 strain (AID 175); conditions: S. cerevisiae mlh1 rad18 strain growth inhibition, hits give high values
# Summary of the method: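 A repair-deficient yeast strain is exposed to test compound, and growth is scored relative to vehicle-treated controls.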
# [16] = NCI Yeast Anticancer Drug Screen. Data for the rad18 strain (AID 177); conditions: S. cerevisiae rad18 mutant growth inhibition, hits give high values
# Summary of the method: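 DNA-repair-defective yeast; compound treatment; growth inhibition scored against vehicle.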
# [17] = at 5.0 µM (retest, dose inferred, filed as 0.5)
# [18] = at 50.0 µM (retest, dose inferred, filed as 5.0)
smiles,measurement,setting,value
CC(=O)/C(=C\c1ccc(Cl)c(Cl)c1)C(=O)C(C)CN(C)C (stereo unspecified),growth inhibition,[1]; at 1.2 µM,19%
same,growth inhibition,[1]; at 3.7 µM,21%
same,growth inhibition,[1]; at 11.0 µM,33%
same,growth inhibition,[1]; at 33.0 µM,52%
same,growth inhibition,[1]; at 100.0 µM,91% (active)
same,growth inhibition,[2]; at 1.2 µM,-12%
same,growth inhibition,[2]; at 3.7 µM,-13%
same,growth inhibition,[2]; at 11.0 µM,-12%
same,growth inhibition,[2]; at 33.0 µM,10%
same,growth inhibition,[2]; at 100.0 µM,90% (active)
same,growth inhibition,[3]; at 1.2 µM,7%
same,growth inhibition,[3]; at 3.7 µM,7%
same,growth inhibition,[3]; at 11.0 µM,3%
same,growth inhibition,[3]; at 33.0 µM,37%
same,growth inhibition,[3]; at 100.0 µM,90% (active)
same,growth inhibition,[4]; at 1.2 µM,6%
same,growth inhibition,[4]; at 3.7 µM,-2%
same,growth inhibition,[4]; at 11.0 µM,10%
same,growth inhibition,[4]; at 33.0 µM,46%
same,growth inhibition,[4]; at 100.0 µM,93% (active)
same,growth inhibition,[5]; at 1.2 µM,26%
same,growth inhibition,[5]; at 3.7 µM,22%
same,growth inhibition,[5]; [17],14%
same,growth inhibition,[5]; at 11.0 µM,18%
same,growth inhibition,[5]; at 33.0 µM,62%
same,growth inhibition,[5]; [18],36%
same,growth inhibition,[5]; at 50.0 µM,64.4%
same,growth inhibition,[5]; at 100.0 µM,91% (active)
same,growth inhibition,[6]; at 1.2 µM,19%
same,growth inhibition,[6]; at 3.7 µM,29%
same,growth inhibition,[6]; [17],9%
same,growth inhibition,[6]; at 11.0 µM,38%
same,growth inhibition,[6]; at 33.0 µM,51%
same,growth inhibition,[6]; [18],76% (active)
same,growth inhibition,[6]; at 50.0 µM,87.5% (active)
same,growth inhibition,[6]; at 100.0 µM,93% (active)
same,growth inhibition,[7]; at 1.2 µM,-3%
same,growth inhibition,[7]; at 3.7 µM,2%
same,growth inhibition,[7]; at 11.0 µM,-8%
same,growth inhibition,[7]; at 33.0 µM,22%
same,growth inhibition,[7]; at 100.0 µM,92% (active)
same,growth inhibition,[8]; [17],-8%
same,growth inhibition,[8]; [18],97% (active)
same,growth inhibition,[8]; at 50.0 µM,85.7% (active)
same,growth inhibition,[9]; at 1.2 µM,8%
same,growth inhibition,[9]; at 3.7 µM,-2%
same,growth inhibition,[9]; at 11.0 µM,17%
same,growth inhibition,[9]; at 33.0 µM,44%
same,growth inhibition,[9]; at 100.0 µM,81% (active)
same,growth inhibition,[10]; [17],-1%
same,growth inhibition,[10]; [18],93% (active)
same,growth inhibition,[10]; at 50.0 µM,81.2% (active)
same,growth inhibition,[11]; at 1.2 µM,7%
same,growth inhibition,[11]; at 3.7 µM,-1%
same,growth inhibition,[11]; [17],12%
same,growth inhibition,[11]; at 11.0 µM,11%
same,growth inhibition,[11]; at 33.0 µM,53%
same,growth inhibition,[11]; [18],96% (active)
same,growth inhibition,[11]; at 50.0 µM,82.8% (active)
same,growth inhibition,[11]; at 100.0 µM,93% (active)
same,growth inhibition,[12]; at 1.2 µM,-12%
same,growth inhibition,[12]; at 3.7 µM,-6%
same,growth inhibition,[12]; at 11.0 µM,-1%
same,growth inhibition,[12]; at 33.0 µM,88% (active)
same,growth inhibition,[12]; at 100.0 µM,98% (active)
same,growth inhibition,[13]; at 1.2 µM,6%
same,growth inhibition,[13]; at 3.7 µM,-2%
same,growth inhibition,[13]; at 11.0 µM,10%
same,growth inhibition,[13]; at 33.0 µM,46%
same,growth inhibition,[13]; at 100.0 µM,93% (active)
same,growth inhibition,[14]; at 1.2 µM,40%
same,growth inhibition,[14]; at 3.7 µM,48%
same,growth inhibition,[14]; at 11.0 µM,64%
same,growth inhibition,[14]; at 33.0 µM,76% (active)
same,growth inhibition,[14]; at 100.0 µM,97% (active)
same,growth inhibition,[15]; [17],16%
same,growth inhibition,[15]; [18],97% (active)
same,growth inhibition,[15]; at 50.0 µM,90.3% (active)
same,growth inhibition,[16]; at 1.2 µM,26%
same,growth inhibition,[16]; at 3.7 µM,30%
same,growth inhibition,[16]; at 11.0 µM,55%
same,growth inhibition,[16]; at 33.0 µM,82% (active)
same,growth inhibition,[16]; at 100.0 µM,93% (active)
O=C(Nn1c(-c2ccccc2)nc2ccccc2c1=O)c1ccc(CS)cc1,growth inhibition,[1]; at 1.2 µM,5%
same,growth inhibition,[1]; at 3.7 µM,20%
same,growth inhibition,[1]; at 11.0 µM,12%
same,growth inhibition,[1]; at 33.0 µM,53%
same,growth inhibition,[1]; at 100.0 µM,98% (active)
same,growth inhibition,[2]; at 1.2 µM,-4%
same,growth inhibition,[2]; at 3.7 µM,-6%
same,growth inhibition,[2]; at 11.0 µM,-1%
same,growth inhibition,[2]; at 33.0 µM,23%
same,growth inhibition,[2]; at 100.0 µM,98% (active)
same,growth inhibition,[3]; at 1.2 µM,-2%
same,growth inhibition,[3]; at 3.7 µM,6%
same,growth inhibition,[3]; at 11.0 µM,5%
same,growth inhibition,[3]; at 33.0 µM,31%
same,growth inhibition,[3]; at 100.0 µM,76% (active)
same,growth inhibition,[4]; at 1.2 µM,-9%
same,growth inhibition,[4]; at 3.7 µM,-19%
same,growth inhibition,[4]; at 11.0 µM,-17%
same,growth inhibition,[4]; at 33.0 µM,23%
same,growth inhibition,[4]; at 100.0 µM,97% (active)
same,growth inhibition,[5]; at 1.2 µM,-5%
same,growth inhibition,[5]; at 3.7 µM,2%
same,growth inhibition,[5]; [17],-35%
same,growth inhibition,[5]; at 11.0 µM,8%
same,growth inhibition,[5]; at 33.0 µM,47%
same,growth inhibition,[5]; [18],10%
same,growth inhibition,[5]; at 50.0 µM,79.2% (active)
same,growth inhibition,[5]; at 100.0 µM,98% (active)
same,growth inhibition,[6]; at 1.2 µM,-4%
same,growth inhibition,[6]; at 3.7 µM,-17%
same,growth inhibition,[6]; [17],-23%
same,growth inhibition,[6]; at 11.0 µM,-15%
same,growth inhibition,[6]; at 33.0 µM,24%
same,growth inhibition,[6]; [18],34%
same,growth inhibition,[6]; at 50.0 µM,43.4%
same,growth inhibition,[6]; at 100.0 µM,97% (active)
same,growth inhibition,[7]; at 1.2 µM,-16%
same,growth inhibition,[7]; at 3.7 µM,-16%
same,growth inhibition,[7]; at 11.0 µM,-19%
same,growth inhibition,[7]; at 33.0 µM,21%
same,growth inhibition,[7]; at 100.0 µM,97% (active)
same,growth inhibition,[8]; [17],-11%
same,growth inhibition,[8]; [18],27%
same,growth inhibition,[8]; at 50.0 µM,60.2%
same,growth inhibition,[9]; at 1.2 µM,-11%
same,growth inhibition,[9]; at 3.7 µM,10%
same,growth inhibition,[9]; at 11.0 µM,0%
same,growth inhibition,[9]; at 33.0 µM,20%
same,growth inhibition,[9]; at 100.0 µM,97% (active)
same,growth inhibition,[10]; [17],19%
same,growth inhibition,[10]; [18],40%
same,growth inhibition,[10]; at 50.0 µM,27.5%
same,growth inhibition,[11]; at 1.2 µM,-7%
same,growth inhibition,[11]; at 3.7 µM,-14%
same,growth inhibition,[11]; [17],-12%
same,growth inhibition,[11]; at 11.0 µM,-13%
same,growth inhibition,[11]; at 33.0 µM,47%
same,growth inhibition,[11]; [18],81% (active)
same,growth inhibition,[11]; at 50.0 µM,50.8%
same,growth inhibition,[11]; at 100.0 µM,98% (active)
same,growth inhibition,[12]; at 1.2 µM,9%
same,growth inhibition,[12]; at 3.7 µM,6%
same,growth inhibition,[12]; at 11.0 µM,9%
same,growth inhibition,[12]; at 33.0 µM,34%
same,growth inhibition,[12]; at 100.0 µM,98% (active)
same,growth inhibition,[13]; at 1.2 µM,9%
same,growth inhibition,[13]; at 3.7 µM,7%
same,growth inhibition,[13]; at 11.0 µM,10%
same,growth inhibition,[13]; at 33.0 µM,53%
same,growth inhibition,[13]; at 100.0 µM,98% (active)
same,growth inhibition,[14]; at 1.2 µM,15%
same,growth inhibition,[14]; at 3.7 µM,8%
same,growth inhibition,[14]; at 11.0 µM,21%
same,growth inhibition,[14]; at 33.0 µM,65%
same,growth inhibition,[14]; at 100.0 µM,98% (active)
same,growth inhibition,[15]; [17],-22%
same,growth inhibition,[15]; [18],74% (active)
same,growth inhibition,[15]; at 50.0 µM,48%
same,growth inhibition,[16]; at 1.2 µM,15%
same,growth inhibition,[16]; at 3.7 µM,16%
same,growth inhibition,[16]; at 11.0 µM,14%
same,growth inhibition,[16]; at 33.0 µM,62%
same,growth inhibition,[16]; at 100.0 µM,98% (active)
